The text below walks through data of PubChem BioAssay AID1942 (Johns Hopkins Ion Channel Center, 2009).

About 580 (24%) of roughly 2,400 compounds were called active. The list is a sample of the results. A number with no mark means an inactive call.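 How the source made its calls: active means activity change at or above the mean plus 3 SD of buffer wells without dofetilide, per plate; inactive means the rest.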

The target in this experiment is Potassium voltage-gated channel subfamily KQT member 2 (Rattus norvegicus) (UniProt O88943). Kind of experiment: KCNQ2 potentiation in CHO cells – cell-based, FluxOR thallium flux, counter-screen for hERG block protector project, confirmation (AID 1942).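 Further: normalized value minus buffer-control mean plus three SD of buffer wells.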 Particulars: FluxOR thallium flux fluorescence, at 10 µM, stronger effect = higher value. On the technique in general: Counterscreens check selectivity or assay interference.
Chain of Potassium voltage-gated channel subfamily KQT member 2 (Rattus norvegicus) (O88943 whole entry, looked up): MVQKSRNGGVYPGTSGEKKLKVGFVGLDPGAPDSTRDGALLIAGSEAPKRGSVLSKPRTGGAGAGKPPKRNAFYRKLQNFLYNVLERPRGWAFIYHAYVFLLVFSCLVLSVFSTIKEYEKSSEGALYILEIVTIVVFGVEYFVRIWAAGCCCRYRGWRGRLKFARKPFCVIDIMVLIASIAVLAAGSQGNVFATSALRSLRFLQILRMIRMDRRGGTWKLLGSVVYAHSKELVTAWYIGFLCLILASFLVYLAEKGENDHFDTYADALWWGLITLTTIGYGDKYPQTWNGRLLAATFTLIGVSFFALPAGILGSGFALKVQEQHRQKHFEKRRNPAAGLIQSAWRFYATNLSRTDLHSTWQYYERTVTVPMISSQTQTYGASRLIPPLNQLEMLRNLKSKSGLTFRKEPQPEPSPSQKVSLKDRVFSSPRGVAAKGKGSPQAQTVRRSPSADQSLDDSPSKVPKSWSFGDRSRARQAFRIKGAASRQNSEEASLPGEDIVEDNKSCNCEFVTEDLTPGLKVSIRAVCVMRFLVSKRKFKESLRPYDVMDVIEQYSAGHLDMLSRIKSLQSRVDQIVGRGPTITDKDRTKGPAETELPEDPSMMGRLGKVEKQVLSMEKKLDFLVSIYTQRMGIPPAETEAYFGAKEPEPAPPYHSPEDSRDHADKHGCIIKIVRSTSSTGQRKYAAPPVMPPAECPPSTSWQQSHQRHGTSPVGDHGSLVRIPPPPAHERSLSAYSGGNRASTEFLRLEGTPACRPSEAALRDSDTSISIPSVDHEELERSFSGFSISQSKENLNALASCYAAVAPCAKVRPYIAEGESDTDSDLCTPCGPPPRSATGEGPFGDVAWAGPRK
Consider `Oc1c(N=NC(=S)Nc2ccccc2F)c2ccccc2n1Cc1ccc(Cl)cc1`, for which the activity change, less the hit threshold is -13.5%.

For the compound `O=C1CC(N2CCN(c3ccccc3Cl)CC2)C(=O)N1c1ccc(F)cc1` (configuration not stated), the activity change, less the hit threshold was -9.2%.

Take `COc1ccccc1NC(=O)C1CCCN1C(=O)NCc1ccccc1` (configuration not stated): the activity change, less the hit threshold was -24.2%.

Take `CCc1cccc2c1NC(=O)C2(O)CC(=O)c1cccs1` (configuration not stated): the activity change, less the hit threshold is -20.9%.

Take `O=C1N2CCSC2=NC1(NS(=O)(=O)c1ccccc1)C(F)(F)F` (configuration not stated): the activity change, less the hit threshold was -12%.

Regarding `CCCCSc1nnc(CCC)n1N`, the activity change, less the hit threshold was -8.4%.

For `CCOC(=O)c1nnn(CC(=O)Nc2ccccc2OC)c1C(=O)OCC`, the activity change, less the hit threshold is -15.8%.

On to `O=C1C(=O)N(CCN2CCOCC2)C(c2cccnc2)/C1=C(/O)c1ccc(Cl)cc1` (configuration not stated), for which the activity change, less the hit threshold is -17.6%.

Regarding `O=c1c2ccc(Cl)cc2nc(-c2cccc(C(F)(F)F)c2)n1O`, the activity change, less the hit threshold was 118% (active).

Consider `O=C(NC(=S)Nc1cc(C(F)(F)F)ccc1N1CCOCC1)c1ccco1`, for which the activity change, less the hit threshold was -11.4%.

For `CCOc1cc(NC(=S)N2CCC(C(N)=O)CC2)c(C(=O)OC)cc1OCC`, the activity change, less the hit threshold was -11.5%.

`CCOC(=O)c1cnc(-n2nc(C)cc2C)nc1NNc1nc(-c2ccccc2)cc(-c2ccccc2)n1`: the activity change, less the hit threshold was -15%.

In the case of `CC(=O)C1=C(O)C(=O)N(c2cccnc2)C1c1ccc(Cl)cc1` (configuration not stated), the activity change, less the hit threshold is -25.8%.

Turning to `CCOc1ccc(OCC(=O)OCC(=O)N2CCN(C(=O)c3ccco3)CC2)cc1`, the activity change, less the hit threshold was -10.5%.

Consider `Cc1ccc(C2c3c(-c4ccccc4O)n[nH]c3C(=O)N2Cc2ccncc2)cc1` (configuration not stated), for which the activity change, less the hit threshold was -18.8%.

Turning to `O=Cc1cc(-c2ccccc2)[nH]c1-c1ccccc1`, the activity change, less the hit threshold was -15.3%.

As to `COc1ccc(C(=O)NC(=S)NCCO)cc1Br`, the activity change, less the hit threshold was -13.1%.

As to `CCC(=O)c1cc2c(C)cc(=O)oc2c(C)c1O`, the activity change, less the hit threshold was -12.6%.

For the compound `CCOC(=O)C(=CNc1ccc(N2CCOCC2)cc1)C(=O)OCC`, the activity change, less the hit threshold is 0.3% (active).

On to `Cc1noc(C)c1COc1cccc(C(=O)NCc2cccc(Cl)c2)c1`, for which the activity change, less the hit threshold was -21.4%.

Regarding `CCOC(=O)c1c(C)[nH]c(=S)c(C#N)c1-c1ccc(Cl)cc1`, the activity change, less the hit threshold is 5.2% (active).

As to `Cc1cc(=O)oc2c3c(cc(OCC(=O)N[C@@H](Cc4ccccc4)C(=O)O)c12)OC(C)(C)CC3`, the activity change, less the hit threshold was -6.7%.

As for `CCN(Cc1ccccc1)C(=S)NC(=O)c1ccccc1Br`, the activity change, less the hit threshold was 66.7% (active).

Regarding `O=C(N/N=C/c1ccccc1[N+](=O)[O-])c1ccc(CN2CCOCC2)cc1`, the activity change, less the hit threshold is -14.3%.

As for `CC(=O)Nc1ccccc1C(=O)C(=O)Nc1ccccc1`, the activity change, less the hit threshold was -23.5%.

For the compound `CSc1nc2c(c(=O)[nH]1)C(c1ccccc1Cl)CC(=O)N2` (configuration not stated), the activity change, less the hit threshold was -20.4%.

Take `O=C(c1cc2c(s1)-c1ccccc1OC2)N1CCCC1`: the activity change, less the hit threshold was -12.6%.

Regarding `O=C1NC2(CCCCCC2)C(=O)N1Cc1ccccc1`, the activity change, less the hit threshold was -17.6%.

`O=S(=O)(Nc1cccc(-n2cnnn2)c1)c1ccc(Cl)nc1`: the activity change, less the hit threshold is -9%.

For `O=C(NCc1ccco1)C1CCN(C(=O)Cc2ccccc2)CC1`, the activity change, less the hit threshold was -17.3%.

As for `O=C(NC(=S)N1CCN(Cc2ccc3c(c2)OCO3)CC1)c1cccc(Br)c1`, the activity change, less the hit threshold was 46.4% (active).

On to `O=C(NNc1c(F)c(F)cc(F)c1F)c1cc2ccccc2oc1=O`, for which the activity change, less the hit threshold is -13%.

For the compound `CCOC(=O)C1=C(O)/C(=C/c2ccc(OCC(=O)O)c(OC)c2)SC1=Nc1ccc(OCC)cc1`, the activity change, less the hit threshold was -27.2%.

On to `COc1ccc(OC)c(NC(=O)C(=S)NC2CCCCC2)c1`, for which the activity change, less the hit threshold was -21.2%.

For `CC(C)OC(=O)CSc1nnc(C2CCCCC2)n1N`, the activity change, less the hit threshold was -21.8%.

For the compound `C/C(=N\Nc1nc2ccccc2s1)c1cccs1`, the activity change, less the hit threshold was -9.9%.

With `COc1ccc(NC(=O)CC23CC4CC(CC(C4)C2)C3)cn1`, the activity change, less the hit threshold is 44.4% (active).

For `COc1cccc(/C=C2/C(=O)NN(c3ccc(C)c(C)c3)C2=O)c1`, the activity change, less the hit threshold was -18%.

On to `CCc1nnc(NC(=O)CSc2nc(-c3ccccc3)cc(-c3ccc(OC)cc3)c2C#N)s1`, for which the activity change, less the hit threshold was -24.2%.

On to `O=[N+]([O-])c1cccnc1Sc1n[nH]c(-c2ccc(Cl)cc2)n1`, for which the activity change, less the hit threshold was -16.6%.

For `Cc1cccc(/C=C/C(=O)c2cc(Br)ccc(=O)c2O)c1`, the activity change, less the hit threshold is 3% (active).

In the case of `CC1(C)Cc2c(sc(NC(=O)C(=O)N3CCCC3)c2C#N)CO1`, the activity change, less the hit threshold is -3.6%.

`CCCCNC(=S)NNC(=O)c1ccc2c(c1)OCO2`: the activity change, less the hit threshold is -24.3%.

Consider `CCOc1ccc(C(=O)NC(=S)N(Cc2ccccc2)Cc2ccccc2)cc1`, for which the activity change, less the hit threshold is -5.6%.

As to `CCOc1ccc(C(=O)N(CN2CCCC2=O)c2ccc(C)cc2)cc1`, the activity change, less the hit threshold was 21.8% (active).

Consider `O=c1oc2cc(OCCO)ccc2c2c1CCCC2`, for which the activity change, less the hit threshold is -17.1%.

As for `CCCN(Cc1ccccc1)C(=S)NC(=O)c1ccccc1[N+](=O)[O-]`, the activity change, less the hit threshold was 92.5% (active).

In the case of `O=C(Cn1c(=O)oc2ccccc21)Nc1ccc(F)c(F)c1`, the activity change, less the hit threshold is -17.1%.

With `Cc1ccc(-c2csc3nc[nH]c(=S)c23)cc1C`, the activity change, less the hit threshold is 2.5% (active).

For the compound `CC(=O)Nc1ccc(S(=O)(=O)N2CCC(C(=O)O)CC2)cc1`, the activity change, less the hit threshold is -26.7%.

On to `Nc1nc2c(s1)CCc1c-2cnn1-c1ccccc1`, for which the activity change, less the hit threshold was -29.6%.

As for `O=C(NC(=S)Nc1nc(-c2ccc(Br)cc2)cs1)c1ccco1`, the activity change, less the hit threshold was -18.5%.

Regarding `CCOC(=O)C1CCN(C(=O)COC(=O)c2nn(C)c(=O)c3ccccc23)CC1`, the activity change, less the hit threshold is -21%.

As to `O=C(CNC(=S)NC(=O)c1ccc(Br)o1)c1ccccc1`, the activity change, less the hit threshold was -11.7%.

With `C=CCn1c(=S)[nH]c2sc3c(c2c1=O)CCCC3`, the activity change, less the hit threshold was 46.1% (active).

As to `Cc1cc(-c2nnc(SCC(=O)Nc3ccc(C(F)(F)F)cc3)n2C)no1`, the activity change, less the hit threshold is -23.1%.

In the case of `CC(NC(=O)c1ccc(Br)cc1)c1ccc2c(c1)CCCC2` (configuration not stated), the activity change, less the hit threshold was 33.3% (active).

Regarding `CCSc1nc2c(sc3ccccc32)c(=O)n1C(C)C`, the activity change, less the hit threshold is 30.9% (active).

For the compound `Cc1ccc(C(=O)NNC(=S)NC(=O)c2ccccc2)cc1`, the activity change, less the hit threshold was -25.9%.

With `Cc1cccc(C(=O)NC(=S)NNC(=O)c2ccc(Cl)cc2)c1`, the activity change, less the hit threshold is -29%.

For `COCCN1C(=O)c2oc3cc(C)c(C)cc3c(=O)c2C1c1ccc(O)cc1` (configuration not stated), the activity change, less the hit threshold was -0.6%.

As to `COc1ccc(OC)c(NC(=S)NC(=O)c2ccc(Br)o2)c1`, the activity change, less the hit threshold is -6.9%.
